Bioassay records as filed in PubChem.
Rows were chosen to be rich in hits. Some 3.5% of all compounds tested hit in one or more screens of this group.
Vc quorum ag – induces V. cholerae light production without autoinducers; activation, % at 18.7 µM; V. cholerae BH1578 lux reporter, luminescence, 6 h; 0.16% of 350,000 active; AID 588436; in the data active = activation mostly above about 9.7%, no sharp cut-off; inconclusive = no clear call, values can overlap the other calls; inactive = mostly below about 3.7%
BoNT F protease – inhibitors of Botulinum neurotoxin F light chain protease | inhibition, % at 10 µM | Multiplex microsphere protease cleavage assay, flow cytometry | 0.22% of 360,000 active | AID 588497; in the data active = inhibition above about 35%, passing the limit was not always enough; inconclusive = no clear call, values can overlap the other calls; note: plate controls were buffer without enzyme for full effect and enzyme alone for no effect
Anthrax LF prot – blocks Bacillus anthracis lethal factor protease | multiplex microsphere protease cleavage assay, LF | AID 588501 | P15917 | inhibition, % at 10 µM | 0.12% of 360,000 active; note: plate controls were buffer without enzyme for full effect and enzyme alone for no effect
Target sequence (P15917 whole entry, looked up): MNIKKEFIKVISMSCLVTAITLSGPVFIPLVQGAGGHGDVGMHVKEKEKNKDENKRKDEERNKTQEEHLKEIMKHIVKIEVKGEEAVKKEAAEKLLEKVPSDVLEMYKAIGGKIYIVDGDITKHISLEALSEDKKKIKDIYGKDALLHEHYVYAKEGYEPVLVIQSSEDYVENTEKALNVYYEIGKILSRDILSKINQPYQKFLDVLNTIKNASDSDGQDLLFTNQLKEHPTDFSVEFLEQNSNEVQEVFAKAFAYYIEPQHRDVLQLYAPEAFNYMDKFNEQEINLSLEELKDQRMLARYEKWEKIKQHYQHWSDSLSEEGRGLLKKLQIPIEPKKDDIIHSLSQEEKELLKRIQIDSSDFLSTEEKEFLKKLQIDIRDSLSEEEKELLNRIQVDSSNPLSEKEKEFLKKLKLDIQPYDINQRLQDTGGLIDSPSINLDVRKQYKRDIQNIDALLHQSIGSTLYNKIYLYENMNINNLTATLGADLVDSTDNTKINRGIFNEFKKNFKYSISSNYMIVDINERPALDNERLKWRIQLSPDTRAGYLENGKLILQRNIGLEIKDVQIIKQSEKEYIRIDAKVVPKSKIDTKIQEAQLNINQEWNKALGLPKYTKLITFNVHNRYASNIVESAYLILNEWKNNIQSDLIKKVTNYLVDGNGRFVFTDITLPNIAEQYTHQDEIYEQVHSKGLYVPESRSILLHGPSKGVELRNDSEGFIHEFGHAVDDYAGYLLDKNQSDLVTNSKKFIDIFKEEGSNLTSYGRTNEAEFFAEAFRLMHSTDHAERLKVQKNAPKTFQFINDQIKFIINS
BoNT A protease – BoNT A light chain protease inhibition; multiplex microsphere protease substrate cleavage, flow cytometry; inhibition, % at 10 µM; 0.17% of 360,000 active; AID 588499; note: plate controls were buffer without enzyme for full effect and enzyme alone for no effect
Autofluor counter – compound fluorescence in toxin protease inhibitor counterscreen. compound autofluorescence counterscreen, microsphere flow cytometry; stronger effect = higher value. fluorescence intensity (test concentration not listed). 3.1% of 360,000 active. AID 624483; in the data active = fluorescence intensity above about 16000; inconclusive = no clear call, values can overlap the other calls
* = called active by the depositor; i = inactive; ? = inconclusive. Cut-off read from the data, not from the text of the source, unless noted: active = inhibition above about 30%; inconclusive = no clear call, values can overlap the other calls; inactive = below that.

SMILES	Vc quorum ag	BoNT F protease	Anthrax LF prot	BoNT A protease	Autofluor counter
CC1(C(=O)Nc2ccccc2F)CCN1C(=O)Cc1cc(F)ccc1F (configuration not stated)	0	-5	-5	0	2719
O=C(Nc1ccccc1C(=O)NCc1cccnc1)c1ccccc1F	0	7	3	-1	6056
CCOC(=O)c1[nH]nc(C(=O)c2ccc(Br)cc2)c1O	-11	4	-6	4	18245*
CCC(C)(C)n1nnnc1C(c1cc2ccc(OC)cc2[nH]c1=O)N1CCc2ccccc2C1 (configuration not stated)	i	-2	1	1	11391
Cc1nn(Cc2cccc(C(=O)N3N=C(C(F)F)CC3(O)C(F)F)c2)c(C)c1[N+](=O)[O-] (configuration not stated)	i	-6	0	-4	24863*
CCOC(=O)C1C(=O)NC(N2CCN(Cc3ccccc3)CC2)=NC1c1ccccc1 (configuration not stated)	i	-8	-5	-1	11601
CC(C)CNC(=O)c1cc2nc(C3CC3)cc(C(F)(F)F)n2n1	i	-25	-2	1	3223
COc1ccc(OC)c(C2=NOC(C(=O)Nc3cccc(C(C)=O)c3)C2)c1 (configuration not stated)	0	2	0	0	23110*
CCCOc1ccc(/C=C/C(=O)Nc2ccc([N+](=O)[O-])cc2C)cc1	0	17	1	0	4708
CCOC(=O)C1CCN(S(=O)(=O)c2ccc3c(c2)N(C(C)=O)CC(C)S3)CC1 (configuration not stated)	0	-1	-1	1	5703
COc1ccc(N(Cc2cc(=O)[nH]c3ccccc23)C(=O)c2ccco2)cc1	-1	0	-3	?	20241*
Cn1c(SCC(=O)N2CCOCC2)nnc1-c1ccc(Cl)cc1Cl	i	-3	-5	0	23071*
O=C(Nc1cccc2cccnc12)c1ccc2c(c1)OCCO2	i	-4	-8	?	23021*
COc1ccc(CCNS(=O)(=O)c2cccc(C)c2)cc1OC	0	-4	-2	-2	20544*
COC(=O)CC1SCCNC1=O (configuration not stated)	i	-1	1	-1	20974*
CCN(CC)CC(O)CN(c1ccccc1)S(=O)(=O)c1ccc2ccccc2c1 (configuration not stated)	i	19	15	-3	4166
Cc1cccc(NC(=O)CSc2nnc3ccc(-c4ccccn4)nn23)c1	-5	-1	1	-1	?
O=[N+]([O-])c1ccc(N2CCN(S(=O)(=O)c3ccc(Cl)cc3)CC2)cc1NCC1CCCO1 (configuration not stated)	i	-5	-5	-2	16643*
O=C(CC1NCCNC1=O)Nc1ccccc1 (configuration not stated)	0	-13	0	0	3761
Cc1ccc(C(C)NC(=O)c2ccco2)cc1C (configuration not stated)	-1	-6	-1	-2	21456*
COc1ccc(C(=O)N(CCCO)C(C)C(=O)NC2CCCCC2)cc1OC (configuration not stated)	i	4	1	?	21753*
CC#CCCCC(=O)Nc1cccc(C(=O)O)c1	2	7	-4	6	19921*
COc1cccc(C(=O)C2CN(c3ccccc3)CC2c2ccc(Cl)cc2)c1 (configuration not stated)	0	-5	-4	-2	21602*
COCCn1c(C)cc2c(c1=O)C(c1ccccc1F)C(C#N)=C(N)O2 (configuration not stated)	0	0	0	1	20039*
COc1cc(C2NC(=O)NC(c3ccccc3)=C2C(C)=O)ccc1OCC#N (configuration not stated)	-1	-1	-2	1	23457*
SMILES	Vc quorum ag	BoNT F protease	Anthrax LF prot	BoNT A protease	Autofluor counter
O=S(=O)(/C=C/c1ccccc1)Oc1ccccc1	i	-4	0	-3	21677*
CC(NS(=O)(=O)c1ccccc1)C(N)=O (configuration not stated)	i	-3	-7	-2	17096*
CC(C)CNC(=O)C(=O)NNC(=O)C1CCCCC1	0	-3	0	-5	21511*
CCN(CC)c1ccc(NC(=O)Nc2cccc(C(C)=O)c2)cc1	2	-13	-10	5	19762*
CC1SC(c2cccc(Cl)c2)NC1=O (configuration not stated)	i	-2	2	-1	24188*
COC(=O)CNC(=O)c1ccc(F)cc1	i	3	-4	0	4330
Cc1ccc(/C=C2\SC(=S)N(Cc3ccccc3)C2=O)o1	0	11	36*	48*	4741
Cc1cc(C)c2[nH]c(=O)c(CN(Cc3cccnc3)C(=S)NCCCN(C)C)cc2c1	i	-3	-4	-1	3608
COCCN(C(=O)c1snc(C(N)=O)c1N)C(C(=O)NC1CCCCC1)c1ccc(F)cc1 (configuration not stated)	0	?	2	-4	4417
CCCCCC(C)NC(=O)c1cc(S(=O)(=O)N2CCCCC2)ccc1N1CCOCC1 (configuration not stated)	-3	1	-2	-1	9288
O=C(O)C1CC(=O)N(C2CCCCC2)C1c1ccccc1 (configuration not stated)	i	?	4	1	4290
O=[N+]([O-])C(/C=C(/Cl)[N+](=O)[O-])=C(N1CCCCC1)N1CCCCC1	-1	?	-6	3	?
COc1ccc(S(=O)(=O)Nc2ccccc2C(=O)NCc2cccnc2)cc1OC	-2	3	0	3	4034
O=C(CSc1nnc2c(n1)[nH]c1ccccc12)Nc1ccc2c(c1)OCO2	-2	0	-3	?	21923*
Cc1cccc(NC(=O)C2CCCN(C(=O)Nc3ccccc3)C2)c1C (configuration not stated)	i	-4	-1	?	22928*
COc1ccc(C(=O)COC(=O)CN2C(=O)c3ccccc3C2=O)c(OC)c1	-3	-12	-5	-2	7164
CCOCCCNC(=O)c1cn(CC)c2ccc(S(=O)(=O)N(C)C3CCCCC3)cc2c1=O	0	1	0	0	5717
NC(=S)NNC(=O)c1ccccc1	0	-4	-5	-2	24370*
O=c1[nH]c(N2CCCCC2)nc2ncn(Cc3ccccc3)c12	0	2	1	1	3966
O=C(O)CC(Cn1[nH]nnc1=S)c1ccccc1 (configuration not stated)	i	0	1	?	22296*
CCCCn1c(SCC(=O)N2CCCCC2)nc2cc(S(N)(=O)=O)ccc21	i	-1	-1	0	19717*
Cc1ccc(C(=O)NCc2ccco2)cc1S(=O)(=O)Nc1cccc(Cl)c1	i	2	-1	?	21942*
CCC(C)NC(=O)CSc1nnc(-c2cc(-c3ccc(C)cc3)nc3ccccc23)n1N (configuration not stated)	40*	0	0	0	2673
Cc1nn(-c2cc(N3CCNCC3)ccc2[N+](=O)[O-])c(=O)c2ccccc12	i	-2	-2	0	3082
CC(=O)N(c1nc(CCl)cs1)c1cccc(C)c1C	-1	0	-1	-1	4454
Cc1ccc(SCC(=O)n2nc(C)cc2C)cc1	-1	1	-2	-1	2330
O=C(Nc1ccc2c(c1)OCCO2)c1cc(-c2ccccc2)nc2ccccc12	-4	-15	-5	?	24974*
Cc1ccc(NS(=O)(=O)c2ccc(C)c(C(=O)NCC(c3ccccc3)N(C)C)c2)cc1 (configuration not stated)	i	-1	-2	3	5557
